Among the test systems are DU-145 prostate; K-562 leukemia; MALME-3M melanoma; MDA-MB-231 breast; RXF 393 renal; SF-268 CNS; SF-539 CNS; UACC-257 melanoma; M14 melanoma; SF-295 CNS.
Common to all, as to assay: NCI-60 one-dose screen, 48 h (100 = growth as untreated, 0 = no growth, -100 = all killed)
Holding throughout (details): 10 µM unless noted

Molecules are shown by their SMILES. Compounds without any hit were thinned out: in the full panel of roughly 83,000, 20% have a hit.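 Percent growth is the endpoint: 0 to 100 indicates growth inhibition (40 means 60% inhibition), 0 means no net growth, and negative values indicate cell death.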 A number with no mark means an inactive call. Calls of active or inactive are those of the source. How the source made its calls: active means growth percent below 10; inactive means the rest.

With `CC(=O)Nc1ccc(S(=O)(=O)Cl)cc1`, the growth in the assay with DU-145 prostate is 107%; with K-562 leukemia it was 98.1%; in the assay on MALME-3M melanoma it was 111%; in the assay on MDA-MB-231 breast, 118%; in the assay on RXF 393 renal, 96.2%; with SF-268 CNS, 109%. The growth in the assay with SF-539 CNS was 100%; with UACC-257 melanoma it was 131%; with M14 melanoma, 118%.

For `COc1ccc(Nc2c3ccccc3nc3ccccc23)cc1`, the growth in the assay on DU-145 prostate is 21.5%; with K-562 leukemia, 12.4%; with MALME-3M melanoma it was 42.3%; in the assay with MDA-MB-231 breast it was 55.3%; in the assay on RXF 393 renal it was 28.1%; with SF-268 CNS, 35.9%. The growth is 15.9% with SF-295 CNS, 23.3% in the assay on SF-539 CNS and 48% in the assay on M14 melanoma.

For `COc1ccc2cc(C(C)C(=O)Nc3ccc(S(=O)(=O)Nc4cc(C)on4)cc3)ccc2c1` (centres undefined), the growth was 115% in the assay with DU-145 prostate; 95% with K-562 leukemia; 115% with MALME-3M melanoma; 117% in the assay with MDA-MB-231 breast; 92% with RXF 393 renal; 100% in the assay on SF-268 CNS. Moreover, the growth in the assay with SF-295 CNS was 105%; in the assay on SF-539 CNS, 97.4%; in the assay on M14 melanoma it was 103%.

For the molecule `COC(=O)c1c[n+]([O-])ccc1OC`, the growth with DU-145 prostate was 114%; with K-562 leukemia, 71.1%; in the assay on MALME-3M melanoma, 92.1%; in the assay with MDA-MB-231 breast it was 99.4%; in the assay on RXF 393 renal it was 108%; in the assay on SF-268 CNS it was 116%. In addition, the results for the growth in the assay with SF-295 CNS, in the assay with SF-539 CNS and in the assay with M14 melanoma were 88.1%, 122% and 104%, respectively.

For the molecule `CCCCCCCCCCCCCCCCCCOP(=O)(O)O`, the growth was 116% with DU-145 prostate; 110% with K-562 leukemia; 112% in the assay on MALME-3M melanoma; 96.6% in the assay on MDA-MB-231 breast; 114% with RXF 393 renal; 109% in the assay with SF-268 CNS. Besides, the growth in the assay with SF-539 CNS was 104%; in the assay with UACC-257 melanoma, 113%; in the assay on M14 melanoma it was 99.4%.

In the case of `CCOC(=O)C(C)C(C)(O)c1ccccc1` (centres undefined), the growth in the assay on DU-145 prostate is 110%; with K-562 leukemia it was 100%; in the assay on MALME-3M melanoma, 84.2%; in the assay on MDA-MB-231 breast, 103%; in the assay on RXF 393 renal, 103%; in the assay on SF-268 CNS it was 98.6%. The values for the growth in the assay with SF-295 CNS, with SF-539 CNS and in the assay with M14 melanoma were 103%, 105% and 96.3%, respectively.

Turning to `COC(=O)C(C(=O)OC)C(Br)C(Br)C(Br)c1ccccc1` (centres undefined), the growth with DU-145 prostate was 89.5%; with K-562 leukemia, 24.8%; with MALME-3M melanoma, 101%; in the assay with MDA-MB-231 breast, 117%; with RXF 393 renal, 57.5%; in the assay with SF-268 CNS, 99.2%. For the same molecule, the growth was 98% in the assay on SF-539 CNS, 82.7% with UACC-257 melanoma and 104% in the assay with M14 melanoma.

Turning to `CC(=O)O.[In]`, the growth is 113% in the assay on DU-145 prostate; 96.7% in the assay with K-562 leukemia; 109% with MALME-3M melanoma; 116% in the assay with MDA-MB-231 breast; 106% with RXF 393 renal; 103% with SF-268 CNS. Moreover, the growth in the assay on SF-539 CNS was 110%; in the assay on UACC-257 melanoma, 94.3%; in the assay with M14 melanoma it was 105%.

For `COc1ccc(/C=C/C(=O)/C=C/c2cc3ccccc3[nH]c2=O)cc1`, the growth with DU-145 prostate was 81.2%; with K-562 leukemia, 4.13% (active); with MALME-3M melanoma it was 32.6%; in the assay on MDA-MB-231 breast, 64.5%; in the assay on RXF 393 renal, 30.6%; in the assay with SF-268 CNS, 47.8%. Also, the growth in the assay on SF-295 CNS is 104%; with UACC-257 melanoma, 74.8%; in the assay with M14 melanoma, 72.9%.

As for `COC(=O)c1cc(=O)nc(N/N=C/c2ccccc2O)s1`, the growth is 111% in the assay on DU-145 prostate; 78.8% with K-562 leukemia; 82.5% with MALME-3M melanoma; 83.8% with MDA-MB-231 breast; 99.7% in the assay on RXF 393 renal; 88.1% with SF-268 CNS. In addition, the results for the growth in the assay with SF-295 CNS, with SF-539 CNS and in the assay on M14 melanoma were 81.4%, 106% and 95.2%, respectively.

With `CCOC(=O)CNS(=O)(=O)CC(=O)c1ccccc1`, the growth in the assay on DU-145 prostate was 117%; in the assay on K-562 leukemia, 86.8%; in the assay on MALME-3M melanoma, 83%; in the assay with MDA-MB-231 breast, 97.3%; in the assay with RXF 393 renal, 117%; in the assay on SF-268 CNS, 124%. Moreover, the results for the growth in the assay with SF-295 CNS, in the assay on UACC-257 melanoma and in the assay with M14 melanoma were 118%, 132% and 93.4%, respectively.

With `CC(C)C(=O)c1ccc(Cl)s1`, the growth with DU-145 prostate is 106%; with K-562 leukemia, 91.5%; in the assay with MALME-3M melanoma, 82.8%; with MDA-MB-231 breast it was 105%; in the assay with RXF 393 renal it was 105%; in the assay with SF-268 CNS, 102%. In addition, the growth in the assay with SF-295 CNS was 99.3%; with SF-539 CNS, 107%; in the assay on M14 melanoma, 101%.

Take `CCS(=O)(=O)N[C@@H]1O[C@H](COC(C)=O)C(OC(C)=O)[C@H](OC(C)=O)C1OC(C)=O` (some centres undefined): the growth with DU-145 prostate was 105%; with K-562 leukemia it was 99.4%; with MALME-3M melanoma, 115%; with MDA-MB-231 breast, 110%; with RXF 393 renal, 88.1%; with SF-268 CNS it was 94.4%. Moreover, the growth with SF-295 CNS was 111%; with SF-539 CNS it was 95.1%; in the assay with M14 melanoma it was 109%.

For `CCCCCCCCCCCCCCCCCC(=O)Nc1ccc(O)cc1`, the growth with DU-145 prostate is 103%; in the assay with K-562 leukemia, 96.6%; in the assay with MALME-3M melanoma it was 94.1%; in the assay with MDA-MB-231 breast, 86.3%; in the assay on RXF 393 renal it was 99.6%; in the assay on SF-268 CNS it was 84.2%. In addition, the growth in the assay on SF-295 CNS is 106%; in the assay with SF-539 CNS, -16% (active); with M14 melanoma, 103%.

For the molecule `COc1cc(OC)c(/C=C/c2ccc3ccccc3[n+]2C)c(OC)c1`, the growth in the assay with DU-145 prostate was 22.3%; in the assay with K-562 leukemia, 9.98% (active); in the assay with MALME-3M melanoma, 3.03% (active); with MDA-MB-231 breast, 28.2%; with RXF 393 renal, 34.5%; in the assay on SF-268 CNS it was 18%. The growth is -32.7% (active) in the assay with SF-295 CNS, -23.7% (active) in the assay with SF-539 CNS and 15.9% in the assay on M14 melanoma.

On to `CCCCCCCCCC(C)NC(=O)CCl` (centres undefined), for which the growth in the assay with DU-145 prostate was 102%; with K-562 leukemia, 97.3%; with MALME-3M melanoma, 93.8%; in the assay with MDA-MB-231 breast it was 93%; in the assay on RXF 393 renal it was 101%; in the assay with SF-268 CNS, 95.1%. Besides, the growth was 99.8% in the assay on SF-295 CNS, 99.9% with SF-539 CNS and 107% in the assay on M14 melanoma.

The values above are taken from PubChem BioAssay (NCI).
